The text below walks through data of PubChem BioAssay.

Results filed as inconclusive are left out. Active and inactive are the calls of the source.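 Rule for the calls, unless noted: active = viability increase at or above a cutoff of the median across tested compounds plus 3 SD (cut at about 8.5% in these data, passing the limit was not always enough); inconclusive = some gains above the cutoff, reason not given; inactive = the rest.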

The nature of experiment [1]: reducers of endogenous Her2 protein level, primary screen, SKBR3 breast tumor cells, AlphaScreen, ATP viability (AID 461;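 active = Her2 level under about 52% in both replicate screens, with viability over 70% of control, limit read from the data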;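 for Her2 level: lower value means less Her2 protein in the cells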;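 for viability: percent of carrier control wells set as 100% viability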). To be noted: 18-24 h, measured here: SKBR3 viability, ATP luminescence, at 10 µM.
Experiment [2] has as its target Receptor tyrosine-protein kinase erbB-2 (Homo sapiens) (UniProt P04626). The experiment is described as above. To be noted: 18-24 h, at 10 µM, stronger effect = lower value.
Experiment [3] in a line: SK-BR-3 cell growth inhibitors, pilot screen, 24 h, human (AID 572;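 active = viability at or below 10% of carrier control in both of two separate runs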;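 note: compound exposure lasted between 18 and 24 h rather than exactly 24 h; 100% = carrier-treated control wells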). Conditions: SK-BR-3 viability, CellTiter-Glo luminescence, at 10 µM, stronger effect = lower value.
A short description of experiment [4]: HUVEC growth inhibition – cell-based, human, primary screen (AID 575;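 active = viability at or below 30% in both replicate assays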;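 note: 100% = median of untreated cell wells with 0.1% DMSO on each plate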). To be noted: HUVEC proliferation, CellTiter-Glo luminescence, 72 h; at 10 µM; stronger effect = lower value.
Experiment [5] can be described thus: growth inhibitors of H69AR lung tumor, primary screen, human, duplicate replicates (AID 580;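 active = viability at or under a set limit in both replicates, limit being median viability minus 3 SD, cut at about 48% in these data, passing the limit was not always enough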;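 note: 100% = mean luminescence of untreated wells and 0% = no signal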). Conditions: H69AR lung tumor cells viability, ATP luminescence, 72 h; at 10 µM; stronger effect = lower value.
Experiment [6] can be described thus: reversal of MRP1-mediated doxorubicin resistance, pilot screen, H69AR cells, doxorubicin co-treatment (AID 601;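 active = viability loss from added drug above about 55%, and viability with drug at most 40%, in both replicates, limit read from the data, passing the limit was not always enough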). To be noted: CellTiter-Glo, 72 h, at 10 µM; for differential viability (reversal): stronger effect = higher value.
Experiment [7] is described as follows: 384-well plate pilot, post-Golgi transport modulator project, inhibition of yeast transport mutant growth (AID 636; in the data active = inhibition above about 31%). Conditions: absorbance 615 nm, about 18 h, stronger effect = higher value.
The nature of experiment [8]: growth suppression of yeast trafficking mutant, preliminary HTS, modulators of trafficking downstream of Golgi apparatus project, 1536-format plate, OD 615 nm (AID 637; in the data active = inhibition above about 30%). Conditions: yeast transport mutant growth, absorbance 615 nm, 18 h; stronger effect = higher value.
Experiment [9] is described as follows: OD615 S. cerevisiae growth inhibition, permissive medium, pilot counter-assay, permissive growth control for S. cerevisiae lifespan shortening project (AID 705;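 active = growth inhibition above 25% in both replicates, a cutoff set 3 SD above the mean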). To be noted: OD615, 24 h, at 10 µM, stronger effect = higher value.
Experiment [10] can be described thus: Restrictive medium S. cerevisiae growth inhibition, OD615, pilot screen of yeast lifespan reduction project, restrictive growth control (AID 706;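 active = growth inhibition above a set limit, 3 SD over mean compound inhibition, in both replicates, cut at about 43% in these data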;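 note: modified DeaD lifespan yeast strain shifted to restrictive glucose medium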). Conditions: OD615, 48 h, at 10 µM, stronger effect = higher value.
Experiment [11] can be described thus: viability gain of MRP-1-high H69AR cells under doxorubicin, pilot screen, MRP-1 activator project, CellTiter-Glo, duplicate (AID 807).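 Note: compound pretreatment 18-22 h then 72 h combined with doxorubicin; 0% = doxorubicin alone and 100% = vehicle without doxorubicin.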 Conditions: H69AR viability with doxorubicin, CellTiter-Glo luminescence; at 10 µM; stronger effect = higher value.
Experiment [12] in a line: growth suppression of beta-catenin knockout HCT116, pilot screen, human colon tumor cells (AID 823;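 active = cell viability at or below a set limit in both duplicate runs, the limit being the all-compound median minus 4 SD, cut at about 23% in these data, passing the limit was not always enough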;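 note: 0% = wells killed by 20 µM Hyamine and 100% = untreated DMSO cell wells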). Conditions: CellTiter-Glo, 60 h, at 10 µM, stronger effect = lower value.
Experiment [13] can be described thus: growth suppression of PTEN-deleted HCT116, pilot screen, cell-based, HCT116 clonal line, CellTiter-Glo (AID 824;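 active = viability at or below 27.92% in each of two runs, the all-compound median minus 4 SD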;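 note: 0% = 20 µM Hyamine control and 100% = vehicle cell control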). Conditions: 60 h, at 10 µM, stronger effect = lower value.
Experiment [14] is described as follows: inhibitors of the yeast RAM network, pilot screen, dse1pr::URA3 reporter, 5-FOA selection (AID 869;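 active = inhibition over a set limit, the all-compound mean plus 3 SD, in both replicate runs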;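 note: 0% = DMSO wells with no growth and 100% = 10 µM 1-NA-PP1 with full growth; RAM network block rescues cells from 5-FOA so hits raise OD615 growth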). Conditions: S. cerevisiae dse1pr::URA3 5-FOA growth, OD615, 2 d; at 10 µM; stronger effect = higher value; strain carries analog-sensitive mutant Cbk1 kinase.
Experiment [15] in a line: RAM signaling pathway blockade in yeast – S. cerevisiae, Pdr1DBD-CYC8 efflux-inhibited sensitized strain, primary screen (AID 1298;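 active = RAM network inhibition above 8.4% in each of two replicates, 3 SD over the compound average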;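 note: 0% = DMSO untreated cells without growth and 100% = 10 µM 1-NA-PP1 full growth; higher means more yeast growth rescued from 5-FOA killing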). Conditions: S. cerevisiae cbk1-as DSE1-URA3 strain, 5-FOA growth OD615, 2 d; at 50 µM; stronger effect = higher value.
Setting [16] is: H69AR cells + 2 uM doxorubicin, measured here: viability with 2 uM doxorubicin, stronger effect = lower value.
The mark [17] stands for this setting: H69AR cells, compound alone cytotoxicity.

Chain of Receptor tyrosine-protein kinase erbB-2 (Homo sapiens) (P04626 whole entry, looked up): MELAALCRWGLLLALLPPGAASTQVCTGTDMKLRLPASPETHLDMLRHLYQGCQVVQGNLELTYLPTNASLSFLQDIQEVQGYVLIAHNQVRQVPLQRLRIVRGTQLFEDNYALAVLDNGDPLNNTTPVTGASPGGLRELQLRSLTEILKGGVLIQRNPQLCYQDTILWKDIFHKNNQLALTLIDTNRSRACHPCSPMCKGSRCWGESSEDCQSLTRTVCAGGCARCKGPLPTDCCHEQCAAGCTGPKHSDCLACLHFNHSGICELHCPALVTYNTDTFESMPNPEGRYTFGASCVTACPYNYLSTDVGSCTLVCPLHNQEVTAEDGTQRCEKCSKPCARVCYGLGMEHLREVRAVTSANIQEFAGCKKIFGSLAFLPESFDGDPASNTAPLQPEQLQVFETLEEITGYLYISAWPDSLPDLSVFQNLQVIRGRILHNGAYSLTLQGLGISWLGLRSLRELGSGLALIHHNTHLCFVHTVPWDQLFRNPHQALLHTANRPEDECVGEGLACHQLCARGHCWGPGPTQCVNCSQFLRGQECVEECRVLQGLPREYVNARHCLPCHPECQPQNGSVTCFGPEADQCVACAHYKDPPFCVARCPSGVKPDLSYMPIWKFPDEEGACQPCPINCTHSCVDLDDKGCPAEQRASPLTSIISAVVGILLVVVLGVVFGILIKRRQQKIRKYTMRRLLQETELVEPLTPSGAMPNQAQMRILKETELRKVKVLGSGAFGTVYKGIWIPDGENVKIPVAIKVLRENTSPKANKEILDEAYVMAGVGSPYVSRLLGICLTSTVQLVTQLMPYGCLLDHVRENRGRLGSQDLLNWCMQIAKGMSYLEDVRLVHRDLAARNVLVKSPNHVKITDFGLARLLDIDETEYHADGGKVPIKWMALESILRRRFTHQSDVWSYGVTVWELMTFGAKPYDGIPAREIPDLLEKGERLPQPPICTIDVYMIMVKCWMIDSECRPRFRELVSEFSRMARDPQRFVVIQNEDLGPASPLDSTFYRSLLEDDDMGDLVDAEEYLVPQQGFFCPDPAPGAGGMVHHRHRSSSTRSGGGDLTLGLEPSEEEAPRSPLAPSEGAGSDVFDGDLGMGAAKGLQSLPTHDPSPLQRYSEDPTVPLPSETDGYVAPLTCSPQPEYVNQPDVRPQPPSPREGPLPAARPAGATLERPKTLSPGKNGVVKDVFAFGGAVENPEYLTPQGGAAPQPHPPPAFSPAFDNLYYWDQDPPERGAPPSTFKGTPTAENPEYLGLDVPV

For `N#C/C(C(=O)N1CCOCC1)=C1/SC=C(c2ccccc2)N1c1ccccc1`, the viability is 102% in experiment [1]; 102% (inactive) in [3]; 107% (inactive) in experiment [4]; 96.1% (inactive) in experiment [5]; 91.3% in [6] (setting [16]); 96.1% in experiment [6] (setting [17]). The results for the viability in [12] and in [13] were 96.6% (inactive) and 95% (inactive), respectively. The Her2 level in experiment [2] was 92% (inactive). The differential viability (reversal) in experiment [6] (H69AR cells + 2 uM doxorubicin) was 4.83% (inactive). Also, the inhibition in experiment [7] is -7.57% (inactive); in experiment [8], 1.67% (inactive); in experiment [14] it was 2.57% (inactive). The growth inhibition in [9] is -1.56% (inactive); in experiment [10], -17.9% (inactive). For the same compound, the viability increase in experiment [11] was -1.27% (inactive). Besides, the RAM network inhibition in experiment [15] is 1.55% (inactive).
As to `CCN(CC)CCCNC(=O)c1cn(C)c2ccc(S(=O)(=O)N(C)C)cc2c1=O`, the viability is 98.5% in experiment [1]; 98.5% (inactive) in experiment [3]; 99.2% (inactive) in [4]; 99.4% (inactive) in experiment [5]; 96.7% in [6] (setting [16]); 99.4% in experiment [6] (setting [17]). Moreover, the viability in experiment [12] was 101% (inactive); in experiment [13] it was 98.5% (inactive). In [2], the Her2 level was 116% (inactive). For the same compound, the differential viability (reversal) in [6] (H69AR cells + 2 uM doxorubicin) was 2.72% (inactive). Further, the results for the inhibition in [7], in experiment [8] and in experiment [14] were -0.26% (inactive), 1.5% (inactive) and 2.21% (inactive), respectively. Moreover, the growth inhibition is -1.33% (inactive) in [9] and 8.49% (inactive) in experiment [10]. The viability increase in experiment [11] is -0.44% (inactive). In addition, the RAM network inhibition in [15] was 1.85% (inactive).
As for `Cc1cc(C)c(NC(=O)Cn2cc3c(n2)CCCC3)c(C)c1`, the viability in experiment [1] was 87.5%; in experiment [3] it was 87.5% (inactive); in experiment [4], 104% (inactive); in experiment [5], 96.5% (inactive); in [6] (setting [16]), 100%; in [6] (setting [17]), 96.5%. For the same compound, the viability in experiment [12] is 109% (inactive); in [13], 94.9% (inactive). In [2], the Her2 level is 103% (inactive). Moreover, the differential viability (reversal) in [6] (H69AR cells + 2 uM doxorubicin) was -3.94% (inactive). The results for the inhibition in experiment [7], in [8] and in experiment [14] were -6% (inactive), 5.74% (inactive) and 2.3% (inactive), respectively. The growth inhibition in experiment [9] was 6.13% (inactive); in experiment [10], 12.4% (inactive). The viability increase in experiment [11] was -0.84% (inactive). Moreover, in experiment [15], the RAM network inhibition is 4.34% (inactive).
Consider `CCOC(=O)c1[nH]c(C)c(C(=O)NC)c1C`, for which the viability in [1] is 92%; in [3], 92% (inactive); in [4] it was 89.7% (inactive); in experiment [5], 98.8% (inactive); in experiment [6] (setting [16]) it was 85%; in experiment [6] (setting [17]), 98.8%. In addition, the viability in experiment [12] was 109% (inactive); in experiment [13] it was 90.8% (inactive). Further, the Her2 level in experiment [2] is 112% (inactive). Besides, the differential viability (reversal) in experiment [6] (H69AR cells + 2 uM doxorubicin) was 13.8% (inactive). Besides, the inhibition in experiment [7] is -0.26% (inactive); in experiment [8] it was -1.17% (inactive); in experiment [14] it was 1.32% (inactive). The figures for the growth inhibition in [9] and in [10] were -4.37% (inactive) and -10.2% (inactive), respectively. Also, in experiment [11], the viability increase was -0.95% (inactive). Also, the RAM network inhibition in [15] was -1.66% (inactive).
For `CC1CCCC(N2CCN(C(=O)c3ccc(F)cc3)CC2)C1` (stereo not given), the viability in [1] is 95%; in experiment [3], 95% (inactive); in experiment [4], 75.4% (inactive); in experiment [5] it was 91.3% (inactive); in [6] (setting [16]), 89.6%; in [6] (setting [17]) it was 91.3%. For the same compound, the figures for the viability in experiment [12] and in experiment [13] were 101% (inactive) and 98.5% (inactive), respectively. Moreover, the Her2 level in experiment [2] is 109% (inactive). Further, the differential viability (reversal) in [6] (H69AR cells + 2 uM doxorubicin) was 1.66% (inactive). Further, the inhibition in experiment [7] was 1.2% (inactive); in [8] it was 3.5% (inactive); in experiment [14], 0.22% (inactive). The growth inhibition is -0.99% (inactive) in experiment [9] and -4.36% (inactive) in experiment [10]. Further, the viability increase in [11] was -0.74% (inactive). Besides, the RAM network inhibition in experiment [15] is -0.84% (inactive).
